Measured values taken from ChEMBL document CHEMBL4513216, “Probing the Open Global Health Chemical Diversity Library for Multistage-Active Starting Points for Next-Generation Antimalarials” (ACS Infect Dis, 2020).
The whole screen tested about 69,000 compounds, of which about 8,600 (12%) showed an effect of 50% or more. The sample as a whole holds a higher share of strong results than the screen did.

Tested on: Plasmodium berghei
Assay: Screen against P. berghei liver stage (PbLuc), transformed with Luciferase, at 10uM
Format: functional, HepG2
Conditions: tested at 10 uM

| SMILES | INHIBITION [%] |
| --- | --- |
| CO[C@@H]1CCN(Cc2ccoc2)C[C@@H]1Cc1ccccc1 | 51.4 |
| CCCn1cc(C(=O)NC(C)c2c(C)nn(CC)c2C)c(C)n1 (centres undefined) | 43 |
| O=C(O)c1cc(S(=O)(=O)Nc2cccc3c2OCCO3)ccc1F | 45.7 |
| CCN(CC(=O)NC(C)C)S(=O)(=O)N1CCCCCC1 | -12.6 |
| CCc1nnc(CN(C)C[C@@H]2CCCN3CCCC[C@H]23)o1 | 5.46 |
| COCCN1CCN(c2cc(OC)ncn2)Cc2ccc(C)nc21 | 30.3 |
| CC(=O)N1CCCC1c1cc(N2CCN(CC(C)(C)C)CC2)cc(C)n1 (centres undefined) | 51.5 |
| Cc1noc(C)c1CN1CCN(Cc2ccncc2)c2ncccc2C1 | 29 |
| O=C1NCC2(CCCN(C(=O)CCn3cnc4ccccc43)CC2)O1 (centres undefined) | 35.8 |
| O=C1CSC(c2ccsc2)c2sccc2N1 (centres undefined) | 20.5 |
| c1ccc2c(N3CCOC(Cn4cccn4)C3)ncnc2c1 (centres undefined) | 4.48 |
| CN1CCC(c2cncc(C(=O)NCc3ccc(F)cc3)n2)CC1 | -3.02 |
| Cc1cc(NC(=O)N2CCN(c3cccs3)CC2)ccc1C(N)=O | 41 |
| CN(C)CCN1CC(C(=O)NCc2cn3cccnc3n2)CC1=O (centres undefined) | 23.9 |
| CN(C)c1ccc(CN2C[C@@H]3CC[C@H]2CN(C2CCOCC2)C3)cn1 | 53.5 |
| COc1c(CNCc2ccc(OCC(N)=O)cc2)c(C)nn1C | 35.9 |
| CCCS(=O)(=O)CCN1CCN(c2cc(F)ccc2F)CC1 | 25.2 |
| COc1cc(CCC(=O)NC2CCN(C)CC2)ccc1OCC(F)(F)F | -14.7 |
| COCCNC(=O)C1(Cc2ccccc2-c2ccncc2)CCOCC1 | 40 |
| CN(CC(F)(F)F)C(=O)CNC(=O)N1CCCC(N(C)C)C1 (centres undefined) | 53.3 |
| CC(C)c1nn(C)c(N(C)C)c1CNCC(O)COc1ccccc1 (centres undefined) | -37.2 |
| CC(=O)NCc1nccnc1C1CCN(C(=O)c2cc[nH]n2)CC1 | -19.7 |
| Cc1cc(C)c(OCC(=O)NS(=O)(=O)c2c(C)noc2C)c(C)c1 | 55.1 |
| CS(=O)(=O)N1CC2(CCCN(CC3CC3)C2)Cc2ccccc21 (centres undefined) | 54.9 |
| N#Cc1cccc(CN2CCC3(CC(C(=O)NCC4CC4)=NO3)C2)c1 (centres undefined) | 52 |
| Cc1oc(C(=O)O)cc1S(=O)(=O)Nc1ccccc1F | 34.7 |

| SMILES | INHIBITION [%] |
| --- | --- |
| Cn1cc2ncn(C3CCN(c4ccccc4F)CC3)c(=O)c2n1 | -6.03 |
| CCc1ccc(C(=O)NC(C)c2ccc(S(C)(=O)=O)c(F)c2)o1 (centres undefined) | 6.33 |
| CCCc1cnc(C)nc1N1CCC(Cn2cc(CN(C)C)nn2)CC1 | -16.1 |
| COc1cc(N2CC[C@H](O)[C@@H]2Cc2cnn(C)c2)ncn1 | 22.7 |
| O=C1CC2(CCCCN2C(=O)c2cccs2)CN1CC1CC1 (centres undefined) | 11.2 |
| Cn1cc(N2C[C@@H]3CN(Cc4ccccn4)C[C@@H]3C2=O)cn1 | 34.9 |
| O=C(NCCCc1ccncc1)C1CCCN(Cc2ccco2)C1 (centres undefined) | 19.5 |
| Cc1ccc(C(=O)Nc2ccc(OC3CCN(C)CC3)cc2)c(C)c1 | 47 |
| O=C(C1=CCCC1)N1CC[C@]2(C[C@H](OCc3cccnc3)CO2)C1 | 16.9 |
| O=C(NCCCN1CCCCC1)c1n[nH]c(=O)c2ccccc12 | 14.4 |
| Cc1cc(C(=O)N2CCN(c3nc4c(F)cccc4s3)CC2)no1 | -18.5 |
| CC(Nc1cccc2c1OCCO2)C(=O)Nc1cccc(C#N)c1 (centres undefined) | 8.12 |
| Cn1ccc(C(=O)NC2CCC23CCN(C(=O)c2ccncc2)CC3)c1 (centres undefined) | 13.5 |
| COc1ccc(-n2cnnc2SCC(C)(C)O)cn1 | 1.28 |
| CCc1cnc2c(c1Nc1ccncc1)c(=O)n(C)c(=O)n2C | 27.6 |
| COc1ccc(C(C)N2CCC(C(=O)N(C)C)CC2)cc1Cl (centres undefined) | 24.8 |
| CNC(=O)c1cc2c(nc1NCC1CC1)CCN(S(C)(=O)=O)CC2 | -8.94 |
| O=C(NC[C@H]1OC[C@@H](NC2COC2)[C@@H]1O)c1ccccc1 | 5.58 |
| Cc1cc(CC(=O)NC2CCCN(c3ccccc3F)C2=O)n[nH]1 (centres undefined) | 13.6 |
| Cc1nc(-n2nc(C3CC3)cc2NC(=O)C(C)C)[nH]c(=O)c1C | 93.2 |
| O=C(NC1CCN(c2cc(-n3ccnc3)ncn2)CC1)c1ccncc1 | 69.1 |
| CC(C)c1ccc(CN2CCCC3(CC2)CN(C)C(=O)O3)cc1 (centres undefined) | -58.7 |
| Cc1ccc2c(n1)N(CC1CC1)CCN(S(=O)(=O)C1CC1)C2 | -63.5 |
| Cc1cccc(CNC2(CCO)CCOCC2)c1C | 27.3 |
| O=C(O)c1c(-c2cncnc2)ncc2c1CCN(Cc1ccco1)C2 | -27.1 |
| Cc1ccc(OCC(O)COC2CCOCC2)c(Cl)c1 (centres undefined) | 71.3 |

| SMILES | INHIBITION [%] |
| --- | --- |
| CC(C)[C@H](Nc1cc(-c2ccncc2)nc2ccnn12)C(N)=O | 25.5 |
| COc1ccc2c(c1)NC(=O)C2OC(=O)CC(C)(C)C (centres undefined) | 44 |
| COCC(=O)Nc1ccc2c(c1)CN(C(=O)c1ccco1)CC2 | -45.3 |
| CN1CCN([C@H]2CCN(C(=O)c3cc(Cl)cn3C)C[C@H]2CCCO)CC1 | 64.3 |
| COc1ccc(Cl)cc1NCC(=O)NCCNc1ncccn1 | 45.7 |
| CC(C)OC[C@H]1CCC[C@]12CN(C(=O)C1CCOCC1)CCO2 | 27.6 |
| Cc1ccc(N2CC[C@H]3C[C@@H](C(=O)N4CCOCC4)O[C@H]3C2)nn1 | 34.1 |
| Cn1cccc1C(O)CNS(=O)(=O)c1ccccc1F (centres undefined) | 51 |
| CCCOc1ccc(CNc2cncc(-n3cccn3)n2)cc1 | 82.6 |
| CC(C)N(C)Cc1cncc2c1CCN(CC1CC1)C2 | 44.8 |
| CN1CCO[C@@H]2CN(C(=O)NCc3ccccc3)CC[C@@H]2C1 | 16.8 |
| O=C(C1CC1)N1CC2(CCNCC2)C1 | -1.12 |
| CC(C)c1noc(CCC(=O)N2CCN(Cc3ccncc3)CC2)n1 | 37.9 |
| CN(CCO)Cc1cc(Cl)ccc1OCC(O)CN1CCCCCC1 (centres undefined) | -26.8 |
| CC(C)(C)c1nccc(C2(c3ccccc3Cl)CCNCC2)n1 | 72.8 |
| CN1CCCN(c2cnn(Cc3ccc(C(C)(C)C)cc3)c(=O)c2)CC1 | 15.7 |
| O=C(NCc1cnc2n1CCN(Cc1ccoc1)C2)c1ccno1 | 63.8 |
| CC(C)COCC(NC(=O)c1ccncc1)c1ccco1 (centres undefined) | 28.8 |
| O=C(CCCN1CCCCC1)N1CCN(C(=O)c2nc[nH]n2)CC1 | -15.5 |
| COc1cc(C(=O)N(Cc2ccco2)C2CC2)cc(OC)c1OC | 53.4 |
| Cc1occc1C(=O)N1CCCC2(CCN(c3ccccc3)C2=O)C1 (centres undefined) | -54.5 |
| CC(Cn1cccn1)NC(=O)N(C)Cc1ccc(C(N)=O)cc1 (centres undefined) | 14.3 |
| O=C(NC1CCC(N2C(=O)CCC2=O)CC1)c1c[nH]c2ccccc12 (centres undefined) | 76.7 |
| CCn1c(CC2CCNCC2)nn(Cc2ccc(C(=O)NC)o2)c1=O | 44.8 |
| Cc1cc(C)n(CCN2CCOC(CNc3cccnn3)C2)n1 (centres undefined) | -39.7 |
| CC(=O)N1N=C(Cc2ccccc2)OC1C(=O)NCC(C)C (centres undefined) | -21.1 |

| SMILES | INHIBITION [%] |
| --- | --- |
| COCCN1C(=O)[C@@H]2CC[C@H]1CN(c1ncccn1)C2 | -33.4 |
| Cc1ccccc1OCCN1CCN(Cc2cnn(CCO)c2)CC1 | 30.45 |
| CNC(=O)c1cc2c(nc1NCC(C)C)CCN(c1ncccn1)CC2 | 85.4 |
| CN(Cc1ccccc1)CC(O)Cn1cnc2ccccc2c1=O (centres undefined) | 2.26 |
| CN(C)C(=O)COC[C@H]1CC[C@@H]2[C@@H](CCN2Cc2ccco2)O1 | -11.6 |
| O=C(c1ccno1)N1CCC2(CC1)C(=O)Nc1ccccc12 | -19.5 |
| CN(C)C(=O)c1n[nH]c2c1CN(Cc1ccccn1)CC2 | -27 |
| Cc1nn(C)cc1CN(C)C(=O)c1cnccn1 | 8.7 |
| COc1ccnc(N2CCN(Cc3ncc(C(C)(C)C)o3)CC2)n1 | 9.76 |
| CC(C)Oc1ncnc2c1CCN(Cc1cccs1)CC2 | 40.7 |
| CN1CC2(CNCCN(C(=O)Nc3ccccc3)C2)CC1=O (centres undefined) | -36.8 |
| CN(C)C1(C(=O)NC2CCC(Oc3ccccc3C#N)CC2)CCC1 (centres undefined) | 67.4 |
| CN1CCC2(C=C(C(=O)N3CCCC3)c3ccccc32)CC1 | 26.4 |
| CCCn1nc(C)c(CN2CC3(CCOC3)CCC2=O)c1C (centres undefined) | 64.5 |
| CC(C)C(=O)N1CC[C@@H]2[C@H](CC1)N(Cc1cccnc1)CCS2(=O)=O | -20.1 |
| O=C(NCCn1nc(C2CCNC2)c2cccnc21)C1CCC1 (centres undefined) | 13.5 |
| COc1cc2c(cc1CCC(=O)O)CCC2 | -5.7 |
| c1cc(-c2nnn3c2COC(CNCc2nccs2)C3)ccn1 (centres undefined) | 32.4 |
| CC(O)CNC(=O)NCc1cccnc1OC1CCCC1 (centres undefined) | 22.7 |
| O=C(NCc1cccnc1)N1CCn2c(Cn3cccn3)cnc2C1 | 57.9 |
| CN(C)S(=O)(=O)N1C[C@@H]2C[C@H](C(=O)NCc3ccccc3)[C@H](C1)O2 | 21.5 |
| CN(C)C(=O)CN1CCC2(COCc3cnc(-c4cccnc4)nc32)C1 (centres undefined) | 69.3 |
| CN(Cc1cccs1)C1CCC[C@@H]2CN(C(N)=O)C[C@H]12 (some centres undefined) | 39.3 |
| COc1ncnc(N)c1CNCc1ccccc1-n1cccn1 | 30.9 |
| CSCc1cccc(S(=O)(=O)NCCCN2CCOCC2)c1 | 18.5 |
| CC(=O)NCCNC(=O)c1cc(C)ccc1SC1CCCC1 | 49.9 |
